Assay results as given in PubChem BioAssay (Tox21).
Values joined by “and” are separate entries in the source; they are usually repeats but may differ in a detail not shown here. Identical values can stand only once. Inconclusive results are not listed. A call without a number means that no potency is given here. Some structures have more than one record in an assay (separate samples or runs), and their calls can disagree. Active and inactive are the calls of the source. Unless noted, calls follow the shape of the dose curve; as a rule, active = well fitted curve in the direction sought with a large enough effect in the repeat runs; inconclusive = weak or mixed curves; inactive = no such curve, though single readings can be large; an effect the other way counts as inactive or inconclusive.

How the values were obtained:
[1] = qHTS assay to identify small molecule agonists of the hypoxia (HIF-1) signaling pathway - cell viability counter screen (AID 1224844; calls by dose curve; also: nearly all actives have a fitted effect of over 50% in size; also: potency is read from the fitted curve at half-maximal effect)
Summary of the method: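 Cells (HRE-bla ME-180, 2,000 per well) sat 5 hrs at 37C, got compound for 17 hrs, were read for CCF4-AM FRET, and were finally lysed with CellTiter-Glo for a 30 min room-temperature luminescence read.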

[2] = qHTS assay to identify small molecule agonists of H2AX (AID 1224845; active = well fitted activation curve with a large enough effect in the signal ratio in the repeat runs, not every such curve was filed as active; the % refers to the signal ratio; also: potency is read from the fitted curve at half-maximal effect)
Summary of the method: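 Wild-type CHO-K1 cells, plated overnight, exposed 3hr at 37C to 15 concentrations (0.76% DMSO final). Lysed, then HTRF anti-pH2AX (S139) cryptate and anti-H2AX-d2 antibodies, 24 hr room temperature; 665/620 nm emission read.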

[3] = qHTS assay to identify small molecule agonists of the hypoxia (HIF-1) signaling pathway (AID 1224846; active = well fitted activation curve with a large enough effect in the signal ratio in the repeat runs, not every such curve was filed as active; the % refers to the signal ratio)
Summary of the method: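 A low-serum medium (0.5% dialyzed FBS) holding 2,000 HRE-bla ME-180 cells per well is preincubated for 5 hrs, dosed with compounds by pintool, and kept a further 17 hrs at 37C, 5% CO2 before CCF4-AM FRET detection of beta-lactamase.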

[4] = qHTS assay to identify small molecule agonists of H2AX - cell viability counter screen (AID 1224847; calls by dose curve; also: nearly all actives have a fitted effect of over 30% in size; also: potency is read from the fitted curve at half-maximal effect)
Summary of the method: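 Wild-type CHO-K1 cells (10% FBS medium) were plated overnight at 37C, exposed to compounds at 15 concentrations for 3 hr at 37C (0.76% DMSO final), and viability was read as CellTiter-Glo luminescence after 30 min at room temperature.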

[5] = qHTS RealTime-Glo MT Cell Viability Assay in HepG2 cells - 24 hour (AID 1224867); also: nearly all actives have a fitted effect of over 50% in size; also: potency is read from the fitted curve at half-maximal effect
Summary of the method: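 Compound treatment began 5 h after plating HepG2 cells (600/well) with NanoLuc luciferase and prosubstrate. Plates stayed at 37 C for 40 h; luminescence was captured at six time points, 0 h through 40 h.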

[6] = qHTS RealTime-Glo MT Cell Viability Assay in HEK293 cells - 32 hour (AID 1224868); also: nearly all actives have a fitted effect of over 50% in size; also: potency is read from the fitted curve at half-maximal effect
Summary of the method: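 Quantitative high-throughput screen of the Tox21 10K library in HEK293: cells and RealTime-Glo reagents plated together, compound added at 5 h, luminescence monitored through 40 h at 37 C.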

[7] = A CellTox Green Cytotoxicity Assay to monitor cytotoxicity in HEK293 cells - 0 hour (AID 1224869); also: nearly all actives have a fitted effect of over 50% in size; also: potency is read from the fitted curve at half-maximal effect
Summary of the method: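 Fluorescence intensity, read at 0, 8, 16, 24, 32 and 40 h of compound treatment, reflected dye binding to DNA of dead HEK293 cells; compounds (23 nL, DMSO) were added 5 h after plating cells with reagent.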

[8] = qHTS RealTime-Glo MT Cell Viability Assay in HepG2 cells - 40 hour (AID 1224870); also: nearly all actives have a fitted effect of over 50% in size; also: potency is read from the fitted curve at half-maximal effect
Summary of the method: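 HepG2 cells (600/well) mixed with RealTime-Glo MT reagent, settled 5 h at 37 C/5% CO2 before compound addition. Nonlytic NanoLuc luminescence from viable-cell prosubstrate reduction read repeatedly during 40 h treatment at 37 C.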

[9] = qHTS assay to identify small molecule antagonists of the estrogen related receptor (ERR) signaling pathway from Tox21 library (AID 1224848); also: nearly all actives have a fitted effect of over 50% in size
Summary of the method: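 ERR reporter cell line (from NTP) seeded 2,000 cells/well, rested 6 h at 37 C/5% CO2, then pin-dosed with compounds in DMSO. After 18 h at 37 C, ONE-Glo added; luminescence read after 30 min at room temperature.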

[10] = qHTS assay to identify small molecule agonists of the estrogen related receptor (ERR) signaling pathway from Tox21 library (AID 1224849; calls by dose curve; also: nearly all actives have a fitted effect of over 15% in size); details: ERR reporter cell line, ONE-Glo luciferase, 18 h
Summary of the method: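 Screening used an NTP-provided ERR luciferase cell line. Compounds in DMSO were added 6 h after seeding and left 18 h at 37 C before a 30 min ONE-Glo step and luminescence reading.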

Row | SMILES | Potency [1] | Potency [2] | outcome [3] | Potency [4] | Potency [5] | Potency [6] | Potency [7] | Potency [8] | Potency [9] | activity change, positive = activation ([10]; at 92.4 µM (top of the series)) | activity change, positive = activation ([10]; at 42.5 µM (top of the series))
1 | CCC(=O)C(CC(C)N(C)C)(c1ccccc1)c1ccccc1 (stereo not drawn) | inactive | inactive | inactive | inactive | inactive | 24.4 µM (active) | inactive | inactive | – | – | –
2 | O=[N+]([O-])c1ccccc1O | inactive | inactive | inactive | inactive | inactive | inactive | inactive | inactive | inactive | 2.74% (inactive) and 26.9% (inactive) and 8.3% (inactive) | –
3 | O=C(O)C(Cl)(Cl)Cl | inactive | inactive | inactive | inactive | inactive | inactive | inactive | inactive | – | – | –
4 | CCCCCCCCCCCCCC[P+](CCCCCC)(CCCCCC)CCCCCC | 11 µM (active) and 17.5 µM (active) and inactive | inactive | inactive | 16 µM (active) and 28.6 µM (active) and 4 µM (active) | 9.82 µM (active) and 19.7 µM (active) and inactive | 3.91 µM (active) and 2.47 µM (active) and 1.95 µM (active) | inactive | 11 µM (active) and 22.1 µM (active) and inactive | – | – | –
5 | CCCCCCCCCCCCOS(=O)(=O)O | 48.3 µM (active) and inactive | inactive | inactive | inactive | inactive | inactive | inactive | inactive | – | – | –
6 | Oc1ccccc1-c1ccccc1 | inactive | inactive | inactive | inactive | inactive | inactive | inactive | inactive | – | – | –
7 | CNC | inactive | inactive | inactive | inactive | inactive | inactive | inactive | inactive | – | – | –
8 | O=c1nc(O)n(Cl)c(=O)n1Cl | inactive | inactive | inactive | inactive | inactive | inactive | inactive | inactive | inactive | 9.16% (inactive) and 1.98% (inactive) and 3.37% (inactive) | –
9 | CCCC[n+]1ccccc1 | inactive | inactive | inactive | inactive | inactive | inactive | inactive | inactive | – | – | –
10 | COCC(=O)N(c1c(C)cccc1C)C(C)C(=O)OC (stereo not drawn) | inactive | inactive | inactive | inactive | inactive | inactive | inactive | inactive | inactive | 1.31% (inactive) and 1.04% (inactive) | 5.38% (inactive)
11 | COc1ccc(N)cc1 | inactive | 99.1 µM (active) and 89.8 µM (active) | inactive | inactive | inactive | inactive | inactive | inactive | – | – | –
12 | CCCCn1cc[n+](C)c1 | inactive | inactive | inactive | inactive | inactive | inactive | inactive | inactive and 35.2 µM (active) | – | – | –
13 | CC[N+]1(C)CCCC1 | inactive | inactive | inactive | inactive | inactive | inactive and 21.9 µM (active) | inactive | inactive | – | – | –
14 | CCCCn1cc[n+](C)c1C | inactive | inactive | inactive | inactive | inactive | inactive | inactive | inactive and 22.1 µM (active) | – | – | –
15 | CC[N+](CC)(CC)CC | inactive | inactive | inactive | inactive | inactive | inactive | inactive | inactive | – | – | –
16 | O=[N+]([O-])O | inactive | inactive | inactive | inactive | inactive | inactive | inactive | inactive | – | – | –

Row | SMILES | Potency [1] | Potency [2] | outcome [3] | Potency [4] | Potency [5] | Potency [6] | Potency [7] | Potency [8] | Potency [9] | activity change, positive = activation ([10]; at 92.4 µM (top of the series)) | activity change, positive = activation ([10]; at 42.5 µM (top of the series))
17 | CCC[N+]1(C)CCCCC1 | inactive | inactive | inactive | inactive | inactive | inactive | inactive | inactive and 24.6 µM (active) | – | – | –
18 | O=S(=O)(O)O | inactive | inactive | inactive | inactive | inactive | inactive | inactive | inactive | – | – | –
19 | O=C(O)c1nc(Cl)ccc1Cl | inactive | inactive | inactive | inactive | inactive | inactive | inactive | inactive | – | – | –
20 | CCn1cc[n+](C)c1C | inactive | inactive | inactive | inactive | inactive | inactive | inactive | inactive | – | – | –
21 | O=C(O)C(Cl)Cl | inactive | inactive | inactive | inactive | inactive | inactive | inactive | inactive | – | – | –
22 | CCOP(=S)(OCC)Oc1ccc2c(C)c(Cl)c(=O)oc2c1 | inactive | inactive | inactive | inactive | inactive | 12.4 µM (active) and 43.6 µM (active) and inactive | inactive | inactive | inactive | -10.9% (inactive) and -28.3% (inactive) | 25.6% (active)
23 | CCNc1nc(Cl)nc(NCC)n1 | 55.2 µM (active) and inactive | inactive | inactive | inactive | inactive | inactive | inactive | inactive | inactive | -3.33% (inactive) and -18.8% (inactive) | -12% (inactive)
24 | OCCOc1ccccc1 | inactive | inactive | inactive | inactive | inactive | inactive | inactive | inactive | inactive | -33.2% (inactive) and 4.84% (inactive) | 7.59% (inactive)
25 | COc1ccccc1N | inactive | inactive | inactive | inactive | inactive | inactive | inactive | inactive | inactive | 8.48% (inactive) and 0.539% (inactive) and 1.9% (inactive) | –
26 | O=c1[nH]c(=O)n(Cl)c(=O)n1Cl | inactive | inactive | inactive | inactive | inactive | inactive | inactive | inactive | inactive | 2.32% (inactive) and 2.59% (inactive) and 1.02% (inactive) | –
27 | C[N+](C)(C)Cc1ccccc1 | inactive | inactive | inactive | inactive | inactive | inactive | inactive | inactive | – | – | –
28 | CCCC[N+]1(C)CCCCC1 | inactive | inactive | inactive | inactive | inactive and 48.8 µM (active) | inactive | inactive | inactive and 30.8 µM (active) | – | – | –
29 | Cc1cc(Cl)ccc1N | inactive | inactive | inactive | inactive | inactive | inactive | inactive and 38.9 µM (active) | inactive | – | – | –
30 | C1CCC(NC2CCCCC2)CC1 | inactive | inactive | inactive | inactive | inactive | inactive | inactive | inactive | – | – | –
31 | O=C(O)CCl | inactive | inactive | inactive | inactive | inactive | inactive | inactive | inactive | inactive | 5.04% (inactive) and -0.191% (inactive) and -5.49% (inactive) | –
32 | CCCCCCCCCCCC(=O)O | inactive | inactive | inactive | inactive | inactive | inactive | inactive | inactive | – | – | –
